Hit rate of the full screen: of about 1,500 compounds, about 390 (26%) were called active. How the calls were made is not given here. The list is a sample of the results. Potency and affinity values are given separately.
target: Histone-lysine N-methyltransferase NSD2 (Homo sapiens) (UniProt O96028); test: NSD2 methyltransferase inhibitors, dose response, biochemical, AlphaScreen, cherry-picked samples (AID 1053173); conditions: NSD2 H4 peptide methylation, 120 min; series mostly up to 10 µM; activity change, negative = inhibition: at the top concentration;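 further: 0% = neutral control wells and -100% = positive control wells on each plate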
Sequence (O96028 whole entry, looked up): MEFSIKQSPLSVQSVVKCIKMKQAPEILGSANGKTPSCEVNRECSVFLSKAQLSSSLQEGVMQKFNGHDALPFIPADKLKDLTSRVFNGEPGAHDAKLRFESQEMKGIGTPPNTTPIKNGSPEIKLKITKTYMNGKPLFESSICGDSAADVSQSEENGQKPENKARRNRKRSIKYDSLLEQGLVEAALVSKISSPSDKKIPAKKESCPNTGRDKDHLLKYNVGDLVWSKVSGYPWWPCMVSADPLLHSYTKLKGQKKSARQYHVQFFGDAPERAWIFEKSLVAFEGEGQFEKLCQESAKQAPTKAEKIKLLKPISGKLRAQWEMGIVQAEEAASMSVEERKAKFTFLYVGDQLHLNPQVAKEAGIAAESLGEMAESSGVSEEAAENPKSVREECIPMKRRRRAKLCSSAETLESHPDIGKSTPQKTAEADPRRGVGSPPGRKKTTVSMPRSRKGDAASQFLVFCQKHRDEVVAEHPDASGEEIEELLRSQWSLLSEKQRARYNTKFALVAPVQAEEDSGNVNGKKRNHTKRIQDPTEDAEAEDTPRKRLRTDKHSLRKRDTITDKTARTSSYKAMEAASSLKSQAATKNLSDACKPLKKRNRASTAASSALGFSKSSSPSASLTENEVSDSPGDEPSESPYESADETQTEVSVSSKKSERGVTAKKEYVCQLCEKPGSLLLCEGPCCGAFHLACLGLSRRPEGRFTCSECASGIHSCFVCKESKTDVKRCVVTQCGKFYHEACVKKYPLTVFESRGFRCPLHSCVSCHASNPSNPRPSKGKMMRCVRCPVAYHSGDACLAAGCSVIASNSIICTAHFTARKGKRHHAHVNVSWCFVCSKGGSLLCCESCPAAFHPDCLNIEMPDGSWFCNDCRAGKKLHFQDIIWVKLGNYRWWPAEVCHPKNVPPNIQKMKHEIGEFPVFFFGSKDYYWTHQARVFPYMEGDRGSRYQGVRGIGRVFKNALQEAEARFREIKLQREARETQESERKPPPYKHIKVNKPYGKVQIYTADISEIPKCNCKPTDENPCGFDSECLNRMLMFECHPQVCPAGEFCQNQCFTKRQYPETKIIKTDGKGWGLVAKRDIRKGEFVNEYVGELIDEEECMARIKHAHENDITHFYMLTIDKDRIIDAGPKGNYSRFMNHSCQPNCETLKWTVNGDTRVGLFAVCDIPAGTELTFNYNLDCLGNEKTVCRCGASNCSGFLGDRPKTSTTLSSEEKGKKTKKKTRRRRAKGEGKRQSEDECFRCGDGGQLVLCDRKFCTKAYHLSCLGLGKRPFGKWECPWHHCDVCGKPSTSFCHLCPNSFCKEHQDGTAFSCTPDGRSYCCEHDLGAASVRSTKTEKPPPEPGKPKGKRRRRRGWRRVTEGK

Activity change, negative = inhibition, inactive:
O=C(NC1=NCCS1)c1csc2ccccc12 3.99%
O=C(Nc1cc(C(F)(F)F)ccc1N1CCCC1)C1CC(=O)N(Cc2ccccc2)C1 (stereo not given) -0.7%
Cc1cc(C)c(NC(=S)N(C)C)cc1C 6.18%
COc1ccc(C2/C(=C(\O)c3cccc(OC)c3)C(=O)C(=O)N2c2ccccn2)cc1 (stereo not given) -2.01%
COc1ccc(C(=O)N[C@H](C(=O)NCc2ccc(C)cc2)C(C)C)cc1 -3.5%
Cc1ccc(C)c(S(=O)(=O)N2CCCOC2CNC(=O)C(=O)NCc2cccnc2)c1 (stereo not given) -1.12%
Nc1c2c(=O)[nH]c(O)cc2nn1-c1ccccc1 -2.54%
COc1ccc(OC)c(C(=O)Nc2c(O)ccc3ccccc23)c1 0.436%
O=c1[nH]c(CN2CCCCC2)ccc1O -3.02%
Cc1cc(=O)n2[nH]c(-c3ccco3)nc2n1 -15.9%
Cc1onc(-c2c(Cl)cccc2Cl)c1C(=O)ONC(=O)c1cc(C(F)(F)F)cc(C(F)(F)F)c1 5.31%
O=c1c2ccc([N+](=O)[O-])cc2sn1-c1ccccc1 -8.02%
O=[N+]([O-])c1ccc(-c2cccnc2)cc1 -0.274%
CCOc1ccccc1NCc1nnc(-c2ccccc2)o1 1.86%
O=C(c1cc(-c2ccc(Cl)c(Cl)c2)on1)N1CCCCCC1 3.26%
COc1ccc(C)cc1S(=O)(=O)Nc1ccccc1C 2.58%
O=[N+]([O-])c1ccc(N(CC(O)CN2CCCCC2)S(=O)(=O)c2ccccc2)cc1 (stereo not given) 2.36%
O=S(=O)(c1ccc2c(c1)nc1n2CCC1)N1CCOCC1 -0.647%
CCCc1nc2sc3ccccc3c(=O)c2c(=O)n1Cc1ccccc1 -0.876%
CCOc1ccccc1N(CC(=O)NCCc1ccc(OC)c(OC)c1)S(=O)(=O)c1ccccc1 0.589%
COc1ccc(CCNc2c([N+](=O)[O-])ncn2C)cc1OC 4.09%
COCc1[nH][nH]c(=O)c1C=NCC(=O)OC -0.914%
N=C1C(c2nc(-c3ccc(F)cc3)cs2)=C(O)CN1Cc1ccc(Cl)cc1 0.005%
CC(C)(C)c1[nH]nc2c1C(C1C=CCCC1)C(C#N)=C(N)O2 (stereo not given) 0.027%
O=C(NC1CCCCC1)c1ccc(S(=O)(=O)NCc2ccco2)cc1 -4.03%
Cn1c(=O)c2c(-c3ccccc3)n(Cc3cccnc3)cc2n(C)c1=O -1.34%
CCOC(=O)c1c(C)[nH]c(C(=O)NCCN2CCOCC2)c1C -4.3%
O=C(CCCN1C(=O)/C(=C/c2ccccc2)SC1=S)Nc1ccc(C(=O)O)c(O)c1 -8.83%
O=C(CCCN1C(=O)/C(=C/c2cccs2)SC1=S)Nc1ccc(O)c(C(=O)O)c1 -19.5%
N=c1c(C(=O)NCc2ccco2)cc2c(=O)n3ccccc3nc2n1C1CCCC1 -4.02%
COc1cccc(CN2CCC(Oc3ccc(C(=O)N4CCCCC4)cc3)CC2)c1O -5.73%
Cc1ccc(NC(=O)CN(C)CCOc2ccccc2)c([N+](=O)[O-])c1 -3.45%
CN1CCN(/N=C/c2nc(-c3ccccc3Cl)n3ccccc23)CC1 2.35%
Cn1c(SCc2ccccc2C#N)nc2ccccc2c1=O -0.012%
COc1cn(-c2ccccc2)nc1C(=O)NCc1ccccc1 -3.17%
C=CCSc1nnc(-c2ccc(Cl)cc2Cl)o1 5.59%
CCOC(=O)C1=CN(c2cccc(F)c2)C=C(C(=O)OCC)C1c1cc(OC)c(O)c([N+](=O)[O-])c1 -7.24%
CCC1CC(CSc2ncn[nH]2)OC1=O (stereo not given) 0.746%
COc1ccccc1CNC(=O)C(NC(=O)Nc1ccccc1)C(C)C (stereo not given) -3.7%
CC(C)(C)/C=N/NC(=O)CNC(=O)c1ccc2c(c1)OCCO2 1.14%
CS(=O)(=O)N(CC(=O)NCc1ccco1)c1ccc2c(c1)OCO2 -3.9%
COc1cc(NC(=O)COC(=O)CNC(=O)c2ccc(C)cc2)c(C)cc1[N+](=O)[O-] -3.2%
Cc1ccc(NC(=S)Nc2cccc3cnccc23)cc1 -5.24%
CCOc1ccc(NC(=S)N2CCC(NC(=O)C3CCCCC3)CC2)cc1 0.233%
CCc1ccc(NC(=S)Nc2cccc3cnccc23)cc1 -1.42%
Fc1ccc(NC(=S)Nc2ccc3nccnc3c2)cc1 2.33%
S=C(Nc1ccc2nsnc2c1)N1CCCC1 -6.84%
COc1cc(/C=N/N2CCN(C3c4ccccc4-c4ccccc43)CC2)cc(OC)c1OC -4.53%
Cc1ccc(CSc2nc3c(c(=O)[nH]2)C(c2ccncc2)C2=C(CCCC2=O)N3)cc1 (stereo not given) -4.75%
CC(=O)c1cccc(NC(=O)c2csc(-n3nc(C)cc3C(F)(F)F)n2)c1 3.13%
CCCC(C(=O)NC(C)(C)C)N(CC1CCCO1)C(=O)CNS(=O)(=O)c1ccc(F)cc1 (stereo not given) -3.4%
CC(=O)Nc1ccc(SCCC2CCCCN2C)cc1 (stereo not given) -0.85%
CCOc1ccc(-n2cnc3sc4c(c3c2=O)CCCC4)cc1 0.365%
C[N+](C)(C)CCC(=O)N1C/C(=C/c2ccccc2)C(=O)/C(=C\c2ccccc2)C1 -3.58%
O=C(CN1C(=O)c2ccc([N+](=O)[O-])cc2C1=O)Nc1nnc(C2CC2)s1 4.34%
Cc1ccc(NC(=O)c2cc([N+](=O)[O-])ccc2NCc2cccnc2)cc1Cl -5.31%
CC(=O)N1CCc2cc(Br)cc(S(=O)(=O)NCCCN(C)Cc3ccccc3)c21 -2.14%
CN1CCC(=NNC(=O)c2cn(-c3ccccc3)nc2-c2ccccc2)CC1 0.308%
Cc1ccccc1-c1noc(C23CC4CC(CC(C4)C2)C3)n1 4.84%
CCOC(=O)C1CCCN(C(=O)c2ccc(OC(C)=O)cc2)C1 (stereo not given) 0.226%
Cc1nnc(Sc2cc(NCCO)c([N+](=O)[O-])c3nonc23)s1 0.095%
CC(C)CNC(=O)c1cnn2c(C(F)(F)F)cc(C(F)(F)F)nc12 -1.7%
Nc1c(Br)cc(Br)c2c1[nH]c(=O)c1ccccc12 -9.35%
CCOc1cc(N2CCOCC2)c(OCC)cc1NC(=O)c1cnccn1 -2.35%
COc1cc(/C=N/n2c(C)nnc2C)cc(OC)c1OC -1.56%
O=C(c1ccccc1OCc1ccccc1Br)N1CCN(c2ncccn2)CC1 1.96%
N#Cc1ccc(-c2ccco2)nc1SCc1ccccc1 -2.11%
CSc1nnc(-c2ccco2)c(-c2ccco2)n1 -10.2%
CCOC(=O)CC(NS(=O)(=O)c1ccc2[nH]cc(C(=O)O)c(=O)c2c1)c1ccc(OCC)c(OC)c1 (stereo not given) -7.85%
O=C(/C=C/c1ccc(OCCCF)cc1)N1CCN(Cc2ccccc2)CC1 -3.48%
CN1C(=O)C(=O)/C(=C(/O)c2ccccc2)C1c1ccccc1 (stereo not given) -2.62%
CCn1c(SC(=O)NC2CCCCC2)nnc1-c1cccs1 6.57%
Cc1cc(C)c(NC(=O)C2CC(=O)N(c3ccc4c(c3)OCCO4)C2)c(C)c1 (stereo not given) -2.35%
C/[N+]([O-])=C1\Cc2ccccc2C1=O 1.15%
Cc1cc(C)nc(N2CCC(C(=O)N(C)CCc3ccccc3)CC2)n1 -0.983%
O=C(CN(C(=O)c1csnn1)c1cccc2ccccc12)NCc1ccccc1 1.06%
Cc1cc(C(=O)COC(=O)c2n[nH]c3ccccc23)c(C)n1C -2.21%
O=C(NCCCn1ccnc1)C1CCN(S(=O)(=O)c2ccc(F)cc2)CC1 -3.94%
CC(=O)Nc1ccc(S(=O)(=O)NCCSCc2ccc(Cl)cc2Cl)cc1 0.56%
CC(C)NCC#CCOc1ccc(Cl)cc1 -11.6%
COC(=O)c1ccc(-n2nnnc2SCC(=O)NCc2cccc(C(=O)O)c2)cc1 1.21%
O=C(NCc1ccco1)c1scc2c1OCCO2 -1.63%
CC(C)(C)NC(=O)C(c1ccco1)N(C(=O)Cn1nnc(-c2ccc(F)cc2)n1)c1ccccc1F (stereo not given) 3.9%
O=C(c1ccccc1)c1cc2ccccc2oc1=O 0.833%
Cc1cc(=O)oc(C)c1C(=O)OCC(=O)c1ccccc1 1.53%
COc1ccc(N2CCOCC2)c(NC(=O)c2ccc3c(c2)OCO3)c1 -3.97%
CCC1Cc2c(nc(N)c3c(N)nc(N4CCOCC4)c(C#N)c23)O1 (stereo not given) -3.29%
CCOc1cc2c(C#N)c(N3CCOCC3)nc(N)c2c(N)n1 -0.342%
CC(C)n1c(NCc2nc3ccccc3n2C)nc2ccccc21 -0.542%
CCc1ccc(N2C(=O)C3C(C2=O)N2CCCN2C3c2ccccc2)cc1 (stereo not given) 3.23%
COc1cc(/C=C2\C(=O)ON=C2c2ccccc2)cc(Cl)c1O -10.3%
O=C1C(=Cc2ccco2)CCC1=Cc1ccco1 -10.4%
COc1ccc(CNC(=O)CCCN2C(=O)NC3(CCCC3)C2=O)cc1 4.98%
COc1ccc(NC(=O)Cn2nnc(C(=O)NCCc3ccc(OC)c(OC)c3)c2N)cc1 -1.57%
Cc1ccc(S(=O)(=O)N2CCCCC2CCNC(=O)C(=O)Nc2ccccc2F)cc1 (stereo not given) 2.31%
CC(=O)N(C)c1ccc(N=Nc2c(C)[nH]n(C(N)=S)c2=O)cc1 -3.77%
COC(=O)[C@H](Cc1ccccc1)NC(=O)Nc1ccc(S(N)(=O)=O)cc1 -1.38%
O=C(CSc1nc(SCC(=O)NCc2ccccc2)n(-c2ccccc2)n1)NCc1ccccc1 -1.26%
CCCCNC1=CC(=O)C(=O)c2ccccc21 -12.7%
NS(=O)(=O)c1ccc(N/N=C/c2ccncc2)cc1 -3.56%
COc1ccc(C(=O)Nc2c3c(nn2-c2ccc(Cl)cc2)CS(=O)(=O)C3)cc1 -0.12%
CC(=O)N1C2CCCCC2S[C@H]2CCCCC21 (stereo not given in full) 1.03%
O=C(NCc1ccco1)Nc1cccc([N+](=O)[O-])c1 -2.52%
CCCCc1nc2cc(C(=O)N3CCC(O)CC3)ccc2o1 -1.24%
O=C(NC(c1ccc(Cl)cc1)c1cc(Cl)c2cccnc2c1O)c1cccnc1 (stereo not given) -3.15%
CCCn1c(C)nc2c(c1=O)c1nc3ccccc3nc1n2-c1ccccc1 3.1%
Cn1c(=O)c(-c2ccccc2)nc2ccccc21 10.3%
CC(=O)Nc1ccc(N(C(=O)CNC(=O)c2ccco2)C(C(=O)NCC2CCCO2)c2ccccc2)cc1 (stereo not given) 0.85%
CCN(CC)S(=O)(=O)c1cccc(-c2nnc(SCCCC(=O)c3ccc(F)cc3)o2)c1 3.87%
Cc1[nH]n(-c2ccccc2)c(=O)c1N=Nc1ccccc1C(=O)N1CCCCC1 -7.67%

Reference: PubChem BioAssay AID1053173 (Broad Institute, 2014)
